The source of these data is PubChem BioAssay.

SMILES strings stand for the structures. For some of these results: Entries with a potency or affinity are not part of this list. The source made the active and inactive calls.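 The calls were made as follows, unless noted: active = compound raising the membrane signal above positive-control mean plus 3 SD in both repeats, and a primary screen hit; inactive = the rest.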

For experiment [1], the system named is TRPC4 beta (transient receptor potential cation channel C4), mouse. The experiment in a line: activators of mouse TRPC4 channel, confirmation, cell-based, Fluo4 calcium, HEK293 TRPC4beta/mu-opioid, duplicates, 10 µM (AID 2426;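 active = fluorescence ratio normalized to control raised more than 50% in primary screen plus both repeat runs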). The following applies: Fluo4 calcium fluorescence, at 10 µM; active compounds read high.
The subject of experiment [2] is transient receptor potential cation channel C4 beta (TRPC4), mouse. Kind of experiment: activators of mouse TRPC4 channel, confirmation, cell-based, second round, Fluo4, HEK293 TRPC4beta/mu-opioid, 1 µM (AID 2461;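 active = primary screen active and over 50% activation in each of two duplicate runs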). The settings on record: Fluo4 calcium fluorescence, at 1 µM; active compounds read high.
Experiment [3] relates to TRPC4 (transient receptor potential cation channel C4 beta), mouse. Kind of experiment: positive allosteric modulators of mouse TRPC4, confirmation, cell-based, second round, Fluo-4, HEK293 TRPC4beta/mu-opioid, 1 µM (AID 2554;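 active = primary screen hit whose fluorescence ratio, in both repeats, exceeds the weak agonist control mean by 3 SD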). The following applies: DAMGO EC20, Fluo-4 calcium flux, at 1 µM; active compounds read high.
Experiment [4] deals with TRPC4 beta (transient receptor potential cation channel C4), mouse. The experiment in a line: positive allosteric modulators of mouse TRPC4, confirmation, cell-based, Fluo-4, HEK293 TRPC4beta/mu-opioid (AID 2555;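 active = primary screen hit whose calcium fluorescence ratio, in both repeats, exceeds the weak agonist control mean by 3 SD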). The following applies: DAMGO EC20, Fluo-4 calcium flux, at 10 µM; active compounds read high. Background: Calcium assays in cells follow changes in intracellular calcium, usually with a dye or a luminescent sensor.

For experiment [5], the target named is Short transient receptor potential channel 4 (Mus musculus) (UniProt Q9QUQ5). Kind of experiment: inhibitors of mouse TRPC4 channel, confirmation, cell-based, Fluo4, HEK293 TRPC4beta/mu-opioid (AID 2636;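 active = calcium signal cut by more than 3 SD below the full-agonist control yet still positive, in both repeats and the earlier primary screen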). The following applies: DAMGO, Fluo4 calcium flux, at 10 µM; active compounds read high.
The target is the same in experiment [6]. The experiment in a line: inhibitors of mouse TRPC4 channel, confirmation, cell-based, second round, Fluo4, HEK293 TRPC4beta/mu-opioid, 1 µM (AID 2637;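 active = calcium signal ratio cut to more than 3 SD under the fully stimulated control mean yet still positive, in both repeats and the primary screen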;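 as to inhibition: percent of integrated ratio relative to wells lacking test compound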). The following applies: Fluo4 calcium flux, DAMGO, at 1 µM; active compounds read high.
Experiment [7] has the same target. The experiment in a line: mouse TRPC4 channel activators, dose response, cell-based, HEK293 TRPC4/mu-opioid, Fluo-4 calcium (AID 434937;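 active = primary screen activator hit with a dose response curve and TRPC4 channel activation at any tested dose; inactive = no activation, no dose response, or not a primary hit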).
Experiment [8] has the same target. Kind of experiment: TRPC4 positive allosteric modulators, dose response, cell-based, HEK293 TRPC4/mu-opioid, Fluo-4 calcium, EC20 DAMGO (AID 434941;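 active = earlier screen potentiator hit that boosts the TRPC4 ion channel at some dose, with a dose response; inactive = no potentiation, no dose response, or not a prior hit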;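 also: calcium entry triggered by an EC20 dose of DAMGO at the co-expressed mu-opioid receptor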).
Experiment [9] has as its target Short transient receptor potential channel 6 (Mus musculus) (UniProt Q61143). Kind of experiment: inhibition of mouse TRPC6 channel, confirmation, selectivity assay for TRPC4 inhibitor project, cell-based, HEK293, membrane potential dye, duplicate (AID 434948;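 active = active in primary screen and both duplicates, each dropping signal beyond three positive-control SD with fluorescence still positive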). The following applies: HEK293 TRPC6, membrane potential dye fluorescence, at 10 µM, stimulated with maximal-effect acetylcholine; active compounds read high.

For experiment [10] the target is unchanged. Kind of experiment: activation of mouse TRPC6 channel, confirmation, selectivity assay for TRPC4 activator project, cell-based, HEK293, membrane potential dye, duplicate (AID 434950;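 active = membrane potential signal rise above negative control mean plus 3 SD in both duplicates, also active in the earlier TRPC4 screen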). The settings on record: HEK293 TRPC6, membrane potential fluorescence, at 10 µM; active compounds read high.
The target is the same in experiment [11]. Kind of experiment: TRPC6 potentiation by TRPC4 potentiator hits, confirmation, selectivity assay for TRPC4 potentiator project, HEK293 cells, membrane potential dye, duplicate (AID 434952). The following applies: HEK293 TRPC6, membrane potential dye fluorescence, at 10 µM, maximal acetylcholine added after compound; active compounds read high.
The target in experiment [12] is Short transient receptor potential channel 4 (Mus musculus) (UniProt Q9QUQ5). The experiment in a line: calcium flux activators in TRPC4/5HT1a cells, counter-screen for TRPC4 activator project, cell-based, second counter screen, HEK293 TRPC4/5HT1a, Fluo-4 (AID 434977;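 active = calcium signal rise above buffer-control mean plus 5 SD in both duplicates, and also a hit in the primary screen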). The settings on record: Fluo-4 calcium flux, at 10 µM; active compounds read high.
Experiment [13] is described as follows: calcium flux inhibitors in TRPC4/5HT1a cells, confirmation, counter-screen for TRPC4 inhibitor project, cell-based, second counter screen, HEK293 TRPC4/5HT1a, Fluo-4 (AID 434978;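 active = primary screen active whose calcium signal fell more than 3 SD beyond the full-serotonin control mean in both duplicate plates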;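 as to outcome: serotonin given first at submaximal then at maximal dose after compound preincubation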). The settings on record: Fluo-4 calcium flux, at 10 µM, serotonin added to trigger calcium flux; active compounds read high.
The subject of experiment [14] is TRPC4 (mouse), co-expressed with 5HT1a in HEK293. Kind of experiment: calcium flux potentiators in TRPC4/5HT1a cells, confirmation, counter-screen for TRPC4 potentiator project, cell-based, second counter screen, HEK293 TRPC4/5HT1a, Fluo-4 (AID 434979;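 active = signal rise over 3 SD above mean of control wells given weak agonist, in both repeats and first screen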). The following applies: Fluo-4 calcium flux, at 10 µM, serotonin added at its EC20 dose; active compounds read high.
The nature of experiment [15]: calcium flux activation in mu-opioid HEK293 cells, confirmation, counter-screen for TRPC4 activator project, cell-based, HEK293 mu-opioid receptor line (AID 449723;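 active = hit in primary screen, with calcium signal over 5 SD above buffer well mean in both duplicates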;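 also: counter screen cells carry the mu-opioid receptor alone and lack TRPC4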). The settings on record: Fluo-4 calcium fluorescence, at 10 µM; active compounds read high.
Experiment [16] can be described thus: calcium flux enhancement in mu-opioid HEK293 cells, confirmation, counter-screen for TRPC4 allosteric potentiator project, cell-based, HEK293 mu-opioid receptor line (AID 449724;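 active = calcium signal rise more than 3 SD above the low-dose agonist control mean, in both duplicate plates and the primary screen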;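 also: HEK293 cells carrying mu-opioid receptor only with no TRPC4 channel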). The settings on record: Fluo-4 calcium flux, at 10 µM, compound added before EC20 DAMGO stimulus; active compounds read high.
The nature of experiment [17]: thallium flux activation in parental CHO cells, counter-screen for KCNQ1 potentiator project (AID 493006;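 active = duplicate-averaged activation above buffer control mean plus 5 SD of those controls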;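 as to activation: fluorescence ratio of max minus min over baseline after K+ and Tl+ depolarization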). The settings on record: parental CHO-K1 cells, FluxOR thallium flux, at 10 µM; active compounds read high.
In experiment [18] the target is Potassium voltage-gated channel subfamily KQT member 1 (Homo sapiens) (UniProt P51787). The experiment in a line: KCNQ1 potassium channel potentiators, confirmation, FluxOR thallium flux, CHO cells, duplicates (AID 493007;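 active = potentiation averaged over duplicate wells exceeding buffer-only control mean by more than 3 SD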;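 as to outcome: cells depolarized by a potassium plus thallium sulfate stimulus after compound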;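 as to potentiation: 0% = buffer-only wells and 100% = R-L3 activator control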). The settings on record: KCNQ1 cell line, FluxOR thallium flux fluorescence, at 10 µM; active compounds read high, % of reference activator effect, buffer zero.

Experiment [19] deals with Potassium voltage-gated channel subfamily KQT member 2 (Rattus norvegicus) (UniProt O88943). Kind of experiment: rat KCNQ2 channel potentiation, selectivity assay for KCNQ1 potentiator project, KCNQ2-CHO-K1 cells (AID 493009;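 active = mean duplicate potentiation above the buffer control mean plus 5 SD of buffer wells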;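 also: assay conditions were tuned for KCNQ1 rather than KCNQ2 modulators; signal is max minus min fluorescence divided by baseline after thallium stimulus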). The settings on record: FluxOR thallium flux fluorescence, at 10 µM; active compounds read high, scaled: buffer 0, activator control 100.
Experiment [20] addresses Potassium voltage-gated channel subfamily KQT member 1 (Homo sapiens) (UniProt P51787). The experiment in a line: KCNQ1 channel current potentiators, confirmation, orthogonal assay for KCNQ1 potentiator project, IonWorks patch clamp, KCNQ1-CHO cells (AID 493184;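 active = current rise at least 3 SD above the untreated control mean in each of two repeat wells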). The settings on record: automated patch clamp current, at 10 µM; active compounds read high. A general note: In patch-clamp work, channel activity is measured electrically.

Sequence of Short transient receptor potential channel 4 (Mus musculus) (Q9QUQ5 whole entry, looked up): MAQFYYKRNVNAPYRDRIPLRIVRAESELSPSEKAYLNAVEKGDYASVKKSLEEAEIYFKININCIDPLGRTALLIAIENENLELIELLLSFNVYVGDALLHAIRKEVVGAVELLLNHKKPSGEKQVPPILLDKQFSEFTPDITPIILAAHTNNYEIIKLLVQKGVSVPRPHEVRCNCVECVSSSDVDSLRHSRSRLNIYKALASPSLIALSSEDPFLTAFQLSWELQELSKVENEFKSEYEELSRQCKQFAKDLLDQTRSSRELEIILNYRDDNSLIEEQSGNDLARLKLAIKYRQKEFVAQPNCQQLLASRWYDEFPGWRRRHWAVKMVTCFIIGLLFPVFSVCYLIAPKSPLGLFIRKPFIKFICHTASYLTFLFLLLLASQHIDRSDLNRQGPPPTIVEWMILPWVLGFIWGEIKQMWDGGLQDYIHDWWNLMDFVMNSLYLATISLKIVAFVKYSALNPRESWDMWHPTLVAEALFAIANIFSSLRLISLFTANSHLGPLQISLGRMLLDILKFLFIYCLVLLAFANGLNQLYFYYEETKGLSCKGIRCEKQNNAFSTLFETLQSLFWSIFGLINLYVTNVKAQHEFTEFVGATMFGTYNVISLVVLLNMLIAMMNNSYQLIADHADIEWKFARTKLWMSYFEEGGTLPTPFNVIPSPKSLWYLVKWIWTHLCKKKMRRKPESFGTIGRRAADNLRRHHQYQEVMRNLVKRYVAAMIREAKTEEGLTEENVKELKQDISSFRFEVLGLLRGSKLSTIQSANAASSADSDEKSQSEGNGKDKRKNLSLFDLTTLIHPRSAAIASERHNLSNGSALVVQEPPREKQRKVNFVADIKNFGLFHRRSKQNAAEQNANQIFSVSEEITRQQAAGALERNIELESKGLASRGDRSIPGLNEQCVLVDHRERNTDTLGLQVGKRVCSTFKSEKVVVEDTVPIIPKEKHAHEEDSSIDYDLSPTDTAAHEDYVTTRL
Sequence of Short transient receptor potential channel 6 (Mus musculus) (Q61143 whole entry, looked up): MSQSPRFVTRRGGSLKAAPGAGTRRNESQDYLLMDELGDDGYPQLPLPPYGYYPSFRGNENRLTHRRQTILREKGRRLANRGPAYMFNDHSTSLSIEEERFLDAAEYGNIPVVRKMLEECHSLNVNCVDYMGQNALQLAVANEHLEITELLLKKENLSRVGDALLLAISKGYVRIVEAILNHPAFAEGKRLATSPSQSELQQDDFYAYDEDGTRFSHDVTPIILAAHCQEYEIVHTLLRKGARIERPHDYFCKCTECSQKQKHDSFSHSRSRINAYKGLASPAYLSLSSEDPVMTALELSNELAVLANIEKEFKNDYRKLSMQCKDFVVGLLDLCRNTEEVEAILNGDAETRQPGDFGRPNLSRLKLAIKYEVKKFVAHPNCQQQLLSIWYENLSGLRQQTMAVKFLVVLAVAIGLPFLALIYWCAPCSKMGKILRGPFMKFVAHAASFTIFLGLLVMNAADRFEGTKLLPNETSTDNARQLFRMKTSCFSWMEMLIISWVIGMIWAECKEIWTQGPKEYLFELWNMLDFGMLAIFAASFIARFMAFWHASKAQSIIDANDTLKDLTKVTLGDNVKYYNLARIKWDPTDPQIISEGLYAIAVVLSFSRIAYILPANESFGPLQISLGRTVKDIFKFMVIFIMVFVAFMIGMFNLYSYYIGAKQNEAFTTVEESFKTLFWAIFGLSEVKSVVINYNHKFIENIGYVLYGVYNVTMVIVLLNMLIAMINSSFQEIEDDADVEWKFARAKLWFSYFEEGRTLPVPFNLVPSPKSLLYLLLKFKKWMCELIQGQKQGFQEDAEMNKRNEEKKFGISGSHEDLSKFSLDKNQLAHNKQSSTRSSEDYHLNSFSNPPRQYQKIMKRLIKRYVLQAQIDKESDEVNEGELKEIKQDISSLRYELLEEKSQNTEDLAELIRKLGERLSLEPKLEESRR
Sequence of Potassium voltage-gated channel subfamily KQT member 1 (Homo sapiens) (P51787 whole entry, looked up): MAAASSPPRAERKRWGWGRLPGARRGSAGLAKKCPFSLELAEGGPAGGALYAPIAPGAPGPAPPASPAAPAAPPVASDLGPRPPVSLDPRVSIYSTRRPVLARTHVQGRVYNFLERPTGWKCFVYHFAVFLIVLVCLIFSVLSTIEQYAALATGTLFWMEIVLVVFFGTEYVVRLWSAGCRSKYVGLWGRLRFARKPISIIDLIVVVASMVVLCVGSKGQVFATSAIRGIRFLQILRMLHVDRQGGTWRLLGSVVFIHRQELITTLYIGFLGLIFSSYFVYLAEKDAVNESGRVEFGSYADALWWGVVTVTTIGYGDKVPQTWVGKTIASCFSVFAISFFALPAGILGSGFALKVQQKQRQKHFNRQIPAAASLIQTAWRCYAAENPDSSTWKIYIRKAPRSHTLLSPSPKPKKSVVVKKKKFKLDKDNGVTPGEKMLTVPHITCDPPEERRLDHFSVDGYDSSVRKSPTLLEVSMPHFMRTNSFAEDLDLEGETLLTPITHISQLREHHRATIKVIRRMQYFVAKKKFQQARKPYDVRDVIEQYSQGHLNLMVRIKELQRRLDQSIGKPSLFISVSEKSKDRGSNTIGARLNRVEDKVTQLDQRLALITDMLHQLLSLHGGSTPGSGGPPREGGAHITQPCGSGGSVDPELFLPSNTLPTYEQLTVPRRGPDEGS
Sequence of Potassium voltage-gated channel subfamily KQT member 2 (Rattus norvegicus) (O88943 whole entry, looked up): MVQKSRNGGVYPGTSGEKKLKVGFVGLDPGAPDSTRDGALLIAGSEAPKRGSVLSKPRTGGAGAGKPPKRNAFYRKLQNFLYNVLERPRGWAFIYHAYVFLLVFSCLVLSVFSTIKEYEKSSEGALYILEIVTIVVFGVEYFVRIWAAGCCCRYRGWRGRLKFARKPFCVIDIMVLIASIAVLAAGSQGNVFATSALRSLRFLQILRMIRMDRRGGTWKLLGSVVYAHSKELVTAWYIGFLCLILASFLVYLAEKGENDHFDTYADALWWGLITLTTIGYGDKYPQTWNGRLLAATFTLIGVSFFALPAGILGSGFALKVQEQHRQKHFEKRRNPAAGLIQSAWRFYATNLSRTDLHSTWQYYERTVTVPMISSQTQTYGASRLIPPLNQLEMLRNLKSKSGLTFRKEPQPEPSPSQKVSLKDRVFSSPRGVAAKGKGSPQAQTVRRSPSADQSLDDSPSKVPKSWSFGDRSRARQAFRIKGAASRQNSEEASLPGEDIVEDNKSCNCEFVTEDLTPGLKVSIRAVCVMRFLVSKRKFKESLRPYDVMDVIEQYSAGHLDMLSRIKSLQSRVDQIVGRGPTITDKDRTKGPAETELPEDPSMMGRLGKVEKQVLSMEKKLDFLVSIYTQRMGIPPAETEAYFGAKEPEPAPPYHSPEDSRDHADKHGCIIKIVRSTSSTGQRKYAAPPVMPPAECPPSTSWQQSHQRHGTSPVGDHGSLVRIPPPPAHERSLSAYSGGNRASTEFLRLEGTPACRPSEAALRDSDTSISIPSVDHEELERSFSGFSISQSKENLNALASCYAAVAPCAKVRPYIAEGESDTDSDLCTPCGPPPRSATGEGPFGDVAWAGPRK

For orientation: inhibition means the share of the control response that was lost under treatment. As for `CC(=O)C1=C(S(=O)(=O)c2ccc(C)cc2)CS(=O)(=O)C1`, the result in [1], in experiment [2], in experiment [3], in [4], in [7] and in experiment [8] was inactive. Further, the compound was classed as inactive in experiment [9], in experiment [10], in experiment [11], in experiment [12], in experiment [14] and in [15]. Also, the result in experiment [16], in [17], in experiment [18] and in experiment [20] was inactive. Moreover, the inhibition in experiment [5] was 74% (active); in experiment [6] it was 39% (active); in experiment [13], 12.2% (active). Also, the potentiation in [19] was 200% (active).
As to `Cc1cc(OCC(=O)NC2CCCCC2)ccc1Cl`, the result in experiment [1], in experiment [2], in experiment [3], in experiment [4], in experiment [5] and in experiment [6] was inactive. Besides, the outcome in experiment [7], in experiment [9], in experiment [10], in [11], in [12] and in experiment [13] was inactive. In addition, the result in experiment [15] and in experiment [16] was inactive. The potentiation in experiment [14] was 97.2% (active).
`Oc1c(Br)cc(Br)cc1C=Nc1ccc2[nH]ncc2c1`: the outcome in experiment [1], in experiment [2], in experiment [3], in experiment [4], in [6] and in experiment [7] was inactive. The result in experiment [8], in experiment [9], in [10], in [11], in [12] and in [14] was inactive. For the same compound, the result in experiment [15], in [16], in experiment [19] and in experiment [20] was inactive. The inhibition in experiment [5] was 68% (active); in experiment [13], 30.1% (active). Further, in [17], the activation is 184% (active). For the same compound, the potentiation in experiment [18] was 41.5% (active).
As for `c1ccc(-c2nc(NCc3ccco3)c3ccccc3n2)cc1`, the outcome in experiment [1], in experiment [2], in experiment [3], in [4], in [6] and in [7] was inactive. The result in experiment [8], in [9], in [10], in experiment [11], in [12] and in experiment [14] was inactive. Further, the result in experiment [15], in [16], in experiment [17], in experiment [18], in [19] and in [20] was inactive. For the same compound, the inhibition in experiment [5] is 87% (active); in [13], 32.3% (active).
`CC1=NN(c2ccccc2)C(=O)/C1=C/c1c(O)n(-c2ccc(F)c(Cl)c2)[nH]c1=O`: the outcome in [1], in [2], in experiment [3], in experiment [4], in experiment [6] and in experiment [7] was inactive. Moreover, the outcome in experiment [8], in [9], in experiment [10], in [11], in experiment [12] and in experiment [14] was inactive. For the same compound, the outcome in experiment [15], in experiment [16], in experiment [17], in experiment [18], in [19] and in experiment [20] was inactive. In addition, the figures for the inhibition in experiment [5] and in experiment [13] were 97% (active) and 17.1% (active), respectively.
As for `Cc1ccc(C(C)C)cc1OCCCCN1CCCC1`, the outcome in experiment [1], in [2], in experiment [5], in [6], in experiment [7] and in experiment [9] was inactive. Moreover, the compound was classed as inactive in experiment [10], in experiment [11], in experiment [12], in [13], in [15] and in [16]. The potentiation in [3] was 15% (active); in [4] it was 12% (active); in [14], 6.54% (active).
On to `Cc1ccc(/C=C/C(=O)c2ccc(O)cc2)cc1`, for which the outcome in experiment [1], in [2], in [3], in [4], in experiment [7] and in [8] was inactive. Further, the outcome in experiment [9], in experiment [10], in experiment [11], in experiment [12], in experiment [14] and in experiment [15] was inactive. In addition, the outcome in [16], in experiment [17], in experiment [18], in experiment [19] and in experiment [20] was inactive. Moreover, the inhibition in [5] was 76% (active); in experiment [6] it was 38% (active); in [13] it was 15.8% (active).
